# Laboratory results published in PubChem BioAssay (NCATS).
# Where “and” joins values, the source holds several entries; their conditions need not be identical. Identical values can stand only once. Records with an inconclusive call do not appear. Where a call stands in place of a potency, no number is given. Unmarked numbers belong to inactive results. Calls of active or inactive are those of the source. Calls follow the shape of the dose curve; as a rule, active = well fitted inhibition curve with a large enough effect; inconclusive = small, poorly fitted or top-dose-only effect; inactive = no such curve, though single readings can be large or run the other way.
# Test: Primary qHTS for inhibitors of nuclear receptor binding SET domain protein 2 (NSD2) in an RCH-ACV wild type WT cells (2C) (AID 1645877); also: nearly all actives have a fitted effect of over 70% in size
# Potency is read from the fitted curve at half-maximal effect.
compound,measurement,value
COc1c2c(c(C)c3c1C(=O)OC3)OC1(C)CC(O)C34OC(OC)(CC(OC(C)=O)C3(C)C1C2)OC4(C)C (configuration not stated),Potency,inactive
OCCc1ccc(O[C@@H]2O[C@H](CO)[C@@H](O)[C@H](O)[C@H]2O)cc1,Potency,inactive
CC1(C=O)CC[C@]2(C(=O)O[C@@H]3O[C@H](CO)[C@@H](O)[C@H](O)[C@H]3O)CC[C@]3(C)C(=CCC4[C@@]5(C)C[C@H](O)[C@H](O[C@@H]6OC[C@@H](O)[C@H](O)[C@H]6O)[C@@](C)(CO)C5CC[C@]43C)C2C1 (some centres not stated),"activity change, negative = cell killing",-3.33% [at 9.23 µM]
COc1ccc([C@@H]2OC[C@H]3[C@@H]2CO[C@@H]3c2ccc(OC3OC(CO)C(O)C(O)C3O)c(OC)c2)cc1OC (some centres not stated),Potency,inactive
CC(=O)NCC(=O)N1C2CCC1c1cc(Nc3ncc(C(F)(F)F)c(NC4CCC4)n3)ccc12 (configuration not stated),Potency,20.5 nM (active)
CC(=O)OC1C[C@]2(C)C(O)CC(C)=C[C@H](OC(=O)c3ccc(O)cc3)C2[C@]1(O)C(C)C (some centres not stated),Potency,inactive
Nc1nc(Nc2ccc(S(N)(=O)=O)cc2)n(C(=S)Nc2c(F)cccc2F)n1,Potency,inactive
NC1CCC(Nc2cc(-c3cccc(NCc4cccc(F)c4)n3)c(Cl)cn2)CC1 (configuration not stated),Potency,72.8 nM (active)
CN1CCN(c2ccc(C(=O)Nc3n[nH]c4ccc(Cc5cc(F)cc(F)c5)cc34)c(NC3CCOCC3)c2)CC1,Potency,3.65 µM (active) and 4.17 µM (active) and 6.51 µM (active)
NC(=O)[C@H](O[C@@H]1O[C@H](CO)[C@@H](O)[C@H](O)[C@H]1O)c1ccccc1,Potency,inactive
Cc1cnc(Nc2ccc(F)cc2Cl)nc1-c1c[nH]c(C(=O)NC(CO)c2cccc(Cl)c2)c1 (configuration not stated),Potency,2300 nM (active)
Cc1nc2sc(C(=O)NCc3ccncc3)c(N)c2c(C)c1Cl,Potency,inactive
CC(C)(C)NCCCNC(=O)c1cccc(Br)c1,Potency,inactive
CN(C)C(=O)NC1CCC(CCN2CCN(c3cccc(Cl)c3Cl)CC2)CC1 (configuration not stated),"activity change, negative = cell killing",2.1% [at 9.23 µM]
OC[C@@]1(O)CO[C@@H](OC[C@H]2O[C@@H](Oc3c[nH]c4ccccc34)[C@H](O)[C@@H](O)[C@@H]2O)[C@@H]1O,Potency,inactive
C/C(=C\C=C\C(C)C1CCC2(C)C3CCC4C(C)(C)C(=O)CCC45CC35CCC12C)C(=O)O (configuration not stated),Potency,inactive
N[C@@]1(C(=O)O)CC[C@H]2[C@H](C(=O)O)[C@H]21,Potency,inactive
CC(O)/C=C/C1(O)C(C)C(O[C@@H]2O[C@H](CO)[C@@H](O)[C@H](O)[C@H]2O)C(O)CC1(C)C (some centres not stated),Potency,inactive
C[C@@H]1CC[C@]2(C(=O)O)CC[C@]3(C)C(=CCC4[C@@]5(C)C[C@@H](O)[C@H](O)[C@@](C)(CO)C5CC[C@]43C)C2[C@]1(C)O (some centres not stated),Potency,inactive
COc1ccc(CCC(=O)c2c(O)cc(O)cc2O[C@@H]2O[C@H](CO)[C@@H](O)[C@H](O)[C@H]2O)cc1,Potency,8930 nM (active)
C/C=C(/COC(=O)/C(C)=C/C)C(=O)OC(CC)c1ccc(OC)c(OC)c1 (configuration not stated),Potency,inactive
CC1OC(OC2C(CO)OC(OCC3OC(OC(=O)C45CCC(C)(C)CC4C4=CCC6C7(C)CCC(OC8OC(CO)C(O)C(OC9OC(CO)C(O)C(O)C9O)C8O)C(C)(C)C7CCC6(C)C4(C)CC5)C(O)C(O)C3O)C(O)C2O)C(O)C(O)C1OC1OC(CO)C(O)C(O)C1O (configuration not stated),"activity change, negative = cell killing",-10.4% [at 9.23 µM]
C[C@H](N)C(=O)N[C@@H](Cc1ccc(O)cc1)C(=O)N1CCC[C@H]1C(=O)NCC(=O)N[C@@H](CCCCN)C(=O)N[C@@H](Cc1ccccc1)C(N)=O,outcome,inactive [at 9.23 µM]
COc1cc(/C=C/C(=O)O[C@H]2[C@H](O)[C@@H](CO)O[C@@]2(CO)O[C@H]2O[C@H](CO)[C@@H](O)[C@H](O)[C@H]2O)ccc1O,Potency,inactive
COc1ccc(C[C@H](N)C(=O)N[C@@H]2[C@H](O)[C@H](n3cnc4c(N(C)C)ncnc43)O[C@@H]2CO)cc1,Potency,205 nM (active)
C[C@@H]1O[C@@H](O[C@@H]2[C@@H](O)[C@H](O[C@H]3CC[C@@]4(C)C(CC[C@]5(C)C4CC=C4[C@@H]6CC(C)(C)CC[C@]6(C(=O)O[C@@H]6O[C@H](CO)[C@@H](O)[C@H](O)[C@H]6O)CC[C@]45C)C3(C)C)O[C@H](C(=O)O)[C@H]2O)[C@H](O)[C@H](O)[C@H]1O (some centres not stated),"activity change, negative = cell killing",-14.9% [at 9.23 µM]
Cc1cccc(S(=O)(=O)N2CCC[C@@H]2CCN2CCC(C)CC2)c1,Potency,inactive
